# Results taken from the OligoGym collection.
# Target: UBTD2
# Assay: pooled miR-30 sensor sort-seq; sequence = guide strand
# Details: shRNA
# Further: reference of the scale not given here.
row,Sequence,sensor-assay potency score (higher = more potent)
1,AACCTGTACAACATAGTCCTTT,0.105
2,TATGTCGCTCTTTTCCTCTATC,-0.749
3,TCGAACTTCATTTTGTCAGTGA,0.607
4,AAAACCACCGCTGACTACCTGG,-0.559
5,TATGTTTGCACCATCAATGATT,-0.561
6,TACACTGGAAGCTGATATCTGT,0.00464
7,TGGAATACTGTGTCTGTGCTGC,-0.0459
8,TAACCTGTACAACATAGTCCTT,-0.877
9,TACAACATAGTCCTTTGGGATC,-1.63
10,TCTTGCTGCGTAGTTGTCCATC,-1.04
11,TGTGCTGCGAACCACAAGCTTG,-1.41
12,TTCATAGGGAATTTAGAGCAGT,-0.206

# Target: UBXN2A
# Assay: as above
# Details: shRNA
row,Sequence,sensor-assay potency score (higher = more potent)
1,TATATTTACATCTACCTGTTTC,-0.892
2,ATAACTTCTGAAATCGTCGTTG,0.446
3,TTTTATATTTACATCTACCTGT,0.256
4,TACATCTACCTGTTTCTTCTGT,0.409
5,TTCTTTATCAAAAATTCCCTGT,-0.0297
6,TTGATTGTTGATTATTACCAAG,-1.29
7,TTGTACTTATCTAAACATCTTC,-0.32
8,TTAATATATCTTGATAACTGGT,-0.45
9,TAATATATCTTGATAACTGGTA,0.173
